From PubChem BioAssay (Tox21)
Calls of active or inactive are those of the source. The call rests on the fitted dose curve.

Assay: qHTS assay to identify small molecule agonists of the estrogen related receptor (ERR) signaling pathway from Tox21 library (AID 1224849); further: nearly all actives have a fitted effect of over 15% in size
Settings: ERR reporter cell line, ONE-Glo luciferase, 18 h; at 92.4 µM (top of the series) unless noted
Source text: National Center for Advancing Translational Sciences [NCATS]
NIH Chemical Genomics Center [NCGC]
U.S. Environmental Protection Agency [EPA]
National Institutes of Environmental Health Sciences [NIEHS]
National Toxicology Program [NTP]
Estrogen related receptors (ERRs), the first orphan nuclear receptors discovered, play an important role in the control of cellular energy metabolism. ERRs are required for high-energy production in response to the environmental challenges. ERR-alpha was also identified as an adverse marker for breast cancer progression; ERR-alpha-positive tumors have a poor prognosis. To screen and to identify environmental compounds that perturb the ERR signaling pathways could provide valuable information for potential therapeutic or preventive measures in the treatment of metabolic disease. For identifying ERR agonists, ERR cell line (provided by NTP) has been used to screen Tox21 10K library.
The ERR cells were dispensed at 2,000 cells/5 ul/well in 1536-well white plates using a Multidrop dispenser. After the assay plates were incubated at a 37 C/5% CO2 incubator for 6 hours, 23 nL of compounds dissolved in DMSO, positive and negative controls or DMSO only was transferred to the assay plate by a pin tool. The plates were incubated at 37 C for 18 hours. 4 ul/well of One-Glo reagent was added into the assay plates using a Flying Reagent Dispenser. After 30-minute incubation at room temperature, the luminescence intensity in the plates was measured using a ViewLux plate reader.
On the % scale 0 is the no-effect control and ±100 the full control effect.

Row | Structure (SMILES) | activity change, positive = activation
1 | CCCCC/C=C\C/C=C\CCCCCCCC(=O)NC(C)c1ccccc1 (stereo not given) | -35.5% [at 42.5 µM] (inactive)
2 | CC(CSC(=O)c1ccccc1)C(=O)N1C[C@@H](Sc2ccccc2)C[C@H]1C(=O)O (stereo not given in full) | -0.059% [at 19 µM] (inactive)
3 | COc1ccc(C)cc1[N+](=O)[O-] | 4.3% (inactive)
4 | CCOc1ccc(N)c([N+](=O)[O-])c1 | -0.453% (inactive)
5 | COc1ccc(C(=O)Nc2nc3ccccc3c(NCc3ccccc3)c2C#N)cc1 | -5.4% (inactive)
6 | OC(C#CCN1CCCC1)(c1ccccc1)c1ccccc1 | -10.1% [at 42.5 µM] (inactive)
7 | C=CC(=O)OCCOCCOC(=O)C=C | -74.8% (active)
8 | Nc1ccc([N+](=O)[O-])c(C(F)(F)F)c1 | -17.3% [at 42.5 µM] (inactive)
9 | CN(C)CCCN1c2ccccc2Sc2ccccc21 | 7.95% [at 42.5 µM] (inactive)
10 | c1ccc(-c2ccccn2)nc1 | -20.5% (inactive)
11 | CCc1c(C(=O)NN2CCCCC2)nn(-c2ccc(Cl)cc2Cl)c1-c1ccc(Br)cc1 | -62% (inactive)
12 | COc1cc2nc(N(C)CCCNC(=O)C3CCCO3)nc(N)c2cc1OC (stereo not given) | -34.3% [at 42.5 µM] (inactive)
13 | O=S(c1cc(Cl)cc(Cl)c1O)c1cc(Cl)cc(Cl)c1O | -6.01% [at 42.5 µM] (inactive)
14 | C#Cc1cccc(Nc2ncnc3cc(OCCOC)c(OCCOC)cc23)c1 | -38.1% [at 42.5 µM] (inactive)
15 | COc1ccc(C(=O)N2CCN(CC(=O)N3CCOCC3)CC2)cc1 | 4.84% [at 42.5 µM] (inactive)
16 | CCOC(=O)Cc1cccc2ccccc12 | -0.505% (inactive)
17 | CN(C)c1ccc(C(c2ccccc2)c2ccc(N(C)C)cc2)cc1 | -34.5% (inactive)
18 | N=c1ccn2c(n1)O[C@H]1[C@H](O)[C@@H](CO)O[C@H]12 | -6.33% (inactive)
19 | COc1ccc(C(=O)c2ccc(OC)cc2O)c(O)c1 | -2.18% (active)
20 | O=C(O)c1ccc(-n2nc(-c3ccccc3O)nc2-c2ccccc2O)cc1 | -48.9% [at 42.5 µM] (inactive)

Row | Structure (SMILES) | activity change, positive = activation
21 | CCn1cc(C(=O)O)c(=O)c2cnc(N3CCNCC3)nc21 | 2.22% [at 42.5 µM] (inactive)
22 | Cc1ncc(CO)c(C=O)c1O | 2.22% [at 42.5 µM] (inactive)
23 | CCCCCCCCCCCCN1CCCCCC1=O | -23.3% (inactive)
24 | NC(N)=NCCC[C@H](N)C(=O)O | 5.81% [at 8.39 µM] (inactive)
25 | Cc1c(N)cccc1[N+](=O)[O-] | -14.7% (inactive)
26 | CCCCCCCC#N | 2.85% (inactive)
27 | CN1Cc2cc(C(=O)N3CCC(C4CCNCC4)CC3)ccc2NC(CC(=O)O)C1=O (stereo not given) | 1.47% [at 42.5 µM] (inactive)
28 | C=C1C(=C/C=C2\CCC[C@]3(C)[C@@H]([C@H](C)/C=C/[C@@H](O)C4CC4)CC[C@@H]23)C[C@@H](O)C[C@@H]1O | -57.7% [at 42.5 µM] (inactive)
29 | CN1CCC(=C2c3ccccc3Sc3ccccc32)CC1 | 1.79% [at 42.5 µM] (inactive)
30 | ClCCOCCOCCCl | 2.88% (inactive)
31 | O=C(OCCCCCCOC(=O)c1ccccc1)c1ccccc1 | 1.59% (inactive)
32 | CC(C)CC(=O)C1C(=O)c2ccccc2C1=O | -53.7% (inactive)
33 | CCC(=O)O[C@]1(C(=O)CCl)[C@@H](C)C[C@H]2[C@@H]3CCC4=CC(=O)C=C[C@]4(C)[C@@]3(F)[C@@H](O)C[C@@]21C | -18.7% [at 42.5 µM] (inactive)
34 | CCN(CC)c1ccc(C(=C2C=CC(=[N+](CC)CC)C=C2)c2cc(S(=O)(=O)O)ccc2S(=O)(=O)[O-])cc1 | -45.9% [at 42.5 µM] (inactive)
35 | O=C(NCC1CN(c2ccc(N3CCOCC3=O)cc2)C(=O)O1)c1ccc(Cl)s1 (stereo not given) | -38.4% [at 42.5 µM] (inactive)
36 | CCC(C)(C)CC | -6.86% (inactive)
37 | Cc1oc2c(NC(=O)c3c(Cl)cccc3Cl)cccc2c1C(C)(C)O | -55.8% (inactive)
38 | Nc1cc(C(=O)O)c(O)c(S(=O)(=O)O)c1 | 7.51% (inactive)
39 | C=CC(=O)OCCOc1ccccc1 | 46.4% (active)
40 | C=CCOC(=O)CCC1CCCCC1 | -4.2% (inactive)
